Common to all, as to assay: DAPPL (digital affinity profiling via proximity ligation, sequencing); 10 mM Tris-HCl pH 7.5, 50 mM NaCl, 1 mM DTT, 4% glycerol, room temperature, 30 min; GST-TFs on glutathione beads, 16-mer random dsDNA library, 0.1% formaldehyde crosslink after washing; high values mean tight binding
The target in assay [1] is T1, FEV (Homo sapiens, UniProt Q99581 1-238).
T1 sequence: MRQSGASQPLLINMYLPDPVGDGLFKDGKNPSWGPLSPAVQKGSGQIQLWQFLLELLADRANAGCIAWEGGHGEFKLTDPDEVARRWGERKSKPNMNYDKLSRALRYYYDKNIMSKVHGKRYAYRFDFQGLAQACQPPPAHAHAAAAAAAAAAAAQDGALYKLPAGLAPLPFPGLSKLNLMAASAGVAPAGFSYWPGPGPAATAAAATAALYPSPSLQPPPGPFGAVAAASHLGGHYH
The following applies: protein: recombinant; tags: N-terminal GST; dsDNA, one strand shown. In outline:
(§1)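 Binding signal is given per hexamer as its read frequency for a factor divided by its frequency in the tag-only sample. GST-fused human transcription factors were expressed in yeast, captured on glutathione beads, barcoded with DNA and pooled with that sample, then incubated with 200 nmole of a 16-mer random double-stranded DNA library in Tris/NaCl/DTT/glycerol buffer for 30 min at room temperature. The pools were then washed, crosslinked, proximity-ligated, amplified by PCR and sequenced on an Illumina NextSeq500.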

For assay [2], the target named is ETV5 (Homo sapiens, UniProt P41161 1-510). The note with it: protein: recombinant; tags: N-terminal GST; dsDNA, one strand shown. In outline: as §1
In assay [3] the target is HSF1 (Homo sapiens, UniProt Q00613 1-529). The following applies: protein: recombinant; tags: N-terminal GST; chain copies: 3; dsDNA, one strand shown. In outline: as §1
For assay [4], the target named is T2, SPIC (Homo sapiens, UniProt Q8N5J4 1-248).
T2 sequence: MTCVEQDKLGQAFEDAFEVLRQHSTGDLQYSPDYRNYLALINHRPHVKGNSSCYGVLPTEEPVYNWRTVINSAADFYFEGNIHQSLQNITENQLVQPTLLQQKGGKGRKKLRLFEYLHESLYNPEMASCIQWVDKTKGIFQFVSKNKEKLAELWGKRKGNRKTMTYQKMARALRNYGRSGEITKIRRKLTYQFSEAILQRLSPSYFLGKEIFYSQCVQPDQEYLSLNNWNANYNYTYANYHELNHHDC
The following applies: protein: recombinant; tags: N-terminal GST; dsDNA, one strand shown. In outline:
as §1

In assay [5] the target is ELF4 (Homo sapiens, UniProt Q99607 1-663). The note with it: protein: recombinant; tags: N-terminal GST; dsDNA, one strand shown. In outline:
as §1

Assay [6] addresses T3, ELK4 (Homo sapiens, UniProt P28324-2 1-405).
T3 sequence: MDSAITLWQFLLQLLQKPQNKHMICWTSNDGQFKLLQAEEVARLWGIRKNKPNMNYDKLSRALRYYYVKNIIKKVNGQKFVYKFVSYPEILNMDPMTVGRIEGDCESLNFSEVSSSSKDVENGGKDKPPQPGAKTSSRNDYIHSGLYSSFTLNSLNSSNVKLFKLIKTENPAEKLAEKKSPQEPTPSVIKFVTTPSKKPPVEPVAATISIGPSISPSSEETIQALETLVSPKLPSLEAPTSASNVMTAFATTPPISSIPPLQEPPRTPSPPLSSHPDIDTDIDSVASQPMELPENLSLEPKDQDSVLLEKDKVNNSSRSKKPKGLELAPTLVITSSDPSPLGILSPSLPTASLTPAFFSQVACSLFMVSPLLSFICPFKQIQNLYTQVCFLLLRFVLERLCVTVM
The following applies: protein: recombinant; tags: N-terminal GST; dsDNA, one strand shown. In outline: as §1

The target in assay [7] is T4, ETV2 (Homo sapiens, UniProt O00321 1-342).
T4 sequence: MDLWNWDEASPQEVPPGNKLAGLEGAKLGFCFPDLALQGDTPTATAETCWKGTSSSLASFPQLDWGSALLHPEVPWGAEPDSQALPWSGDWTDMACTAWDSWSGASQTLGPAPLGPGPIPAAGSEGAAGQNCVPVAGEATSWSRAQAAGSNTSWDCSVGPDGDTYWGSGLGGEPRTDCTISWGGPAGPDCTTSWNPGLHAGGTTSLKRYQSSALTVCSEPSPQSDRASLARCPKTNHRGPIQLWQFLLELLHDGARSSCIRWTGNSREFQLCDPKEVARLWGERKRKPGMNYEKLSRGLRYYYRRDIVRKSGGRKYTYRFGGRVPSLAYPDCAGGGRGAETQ
The following applies: protein: recombinant; tags: N-terminal GST; dsDNA, one strand shown. In outline: as §1

In assay [8] the target is T5, ELF3 (Homo sapiens, UniProt P78545 1-371).
T5 sequence: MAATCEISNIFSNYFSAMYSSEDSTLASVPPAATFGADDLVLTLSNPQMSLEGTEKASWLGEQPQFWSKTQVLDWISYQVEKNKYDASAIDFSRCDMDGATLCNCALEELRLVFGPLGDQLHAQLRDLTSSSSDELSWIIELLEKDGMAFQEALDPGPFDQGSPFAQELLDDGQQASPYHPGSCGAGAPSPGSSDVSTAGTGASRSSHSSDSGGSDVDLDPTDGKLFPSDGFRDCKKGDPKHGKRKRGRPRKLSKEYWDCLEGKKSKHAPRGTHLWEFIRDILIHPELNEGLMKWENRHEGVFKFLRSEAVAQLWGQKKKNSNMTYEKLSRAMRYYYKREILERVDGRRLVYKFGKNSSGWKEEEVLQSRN
The note with it: protein: recombinant; tags: N-terminal GST; dsDNA, one strand shown. Put shortly: as §1

In assay [9] the target is CRX (Homo sapiens, UniProt O43186 1-299). The note with it: protein: recombinant; tags: N-terminal GST; dsDNA, one strand shown. In outline: as §1
For assay [10], the target named is ETV1 (Homo sapiens, UniProt P50549 1-477). The note with it: protein: recombinant; tags: N-terminal GST; dsDNA, one strand shown. Put shortly:
as §1

Assay [11] deals with T6, ERF (Homo sapiens, UniProt P50548 1-548).
T6 sequence: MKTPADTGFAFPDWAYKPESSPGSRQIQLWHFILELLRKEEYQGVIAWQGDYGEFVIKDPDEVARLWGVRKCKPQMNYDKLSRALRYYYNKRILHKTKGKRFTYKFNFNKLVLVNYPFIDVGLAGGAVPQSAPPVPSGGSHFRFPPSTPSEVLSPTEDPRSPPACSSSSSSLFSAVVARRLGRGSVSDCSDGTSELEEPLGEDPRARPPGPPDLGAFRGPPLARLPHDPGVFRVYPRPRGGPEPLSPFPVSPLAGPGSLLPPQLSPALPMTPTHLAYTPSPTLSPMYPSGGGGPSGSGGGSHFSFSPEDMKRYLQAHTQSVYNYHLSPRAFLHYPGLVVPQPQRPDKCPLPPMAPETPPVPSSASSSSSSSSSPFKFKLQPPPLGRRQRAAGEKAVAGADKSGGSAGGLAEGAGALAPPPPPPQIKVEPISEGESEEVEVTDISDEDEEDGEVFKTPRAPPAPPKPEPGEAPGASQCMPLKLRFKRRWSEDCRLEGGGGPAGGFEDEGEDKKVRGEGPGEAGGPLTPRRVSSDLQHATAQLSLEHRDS
The following applies: protein: recombinant; tags: N-terminal GST; dsDNA, one strand shown. Put shortly:
as §1

The target in assay [12] is T7, ETV3L (Homo sapiens, UniProt Q6ZN32 1-361).
T7 sequence: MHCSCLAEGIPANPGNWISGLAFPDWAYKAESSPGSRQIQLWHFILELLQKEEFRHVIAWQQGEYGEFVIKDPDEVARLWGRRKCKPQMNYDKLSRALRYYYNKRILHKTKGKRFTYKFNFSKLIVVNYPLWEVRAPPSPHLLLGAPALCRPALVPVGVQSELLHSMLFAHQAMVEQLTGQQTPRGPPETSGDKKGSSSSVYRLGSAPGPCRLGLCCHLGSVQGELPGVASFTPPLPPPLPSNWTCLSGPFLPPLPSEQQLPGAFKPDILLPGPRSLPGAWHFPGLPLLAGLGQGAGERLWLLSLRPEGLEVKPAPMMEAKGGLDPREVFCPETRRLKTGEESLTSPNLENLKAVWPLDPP
The note with it: protein: recombinant; tags: N-terminal GST; dsDNA, one strand shown. Put shortly: as §1

In assay [13] the target is T8, ETS2 (Homo sapiens, UniProt P15036 1-469).
T8 sequence: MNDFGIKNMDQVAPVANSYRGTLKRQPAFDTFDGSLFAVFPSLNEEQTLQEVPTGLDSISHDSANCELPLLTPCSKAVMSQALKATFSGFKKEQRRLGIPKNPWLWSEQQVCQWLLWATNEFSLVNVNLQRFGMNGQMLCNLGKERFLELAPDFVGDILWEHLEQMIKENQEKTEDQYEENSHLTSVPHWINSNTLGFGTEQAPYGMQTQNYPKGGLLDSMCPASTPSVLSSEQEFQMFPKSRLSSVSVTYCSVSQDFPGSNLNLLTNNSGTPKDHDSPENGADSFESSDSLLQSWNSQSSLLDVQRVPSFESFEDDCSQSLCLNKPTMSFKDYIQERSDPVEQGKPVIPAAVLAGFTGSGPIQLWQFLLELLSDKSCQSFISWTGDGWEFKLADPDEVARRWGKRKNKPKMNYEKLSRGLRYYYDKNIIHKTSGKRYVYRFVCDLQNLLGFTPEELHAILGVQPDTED
The following applies: protein: recombinant; tags: N-terminal GST; dsDNA, one strand shown. Put shortly: as §1

The target in assay [14] is T9, SPDEF (Homo sapiens, UniProt O95238 1-335).
T9 sequence: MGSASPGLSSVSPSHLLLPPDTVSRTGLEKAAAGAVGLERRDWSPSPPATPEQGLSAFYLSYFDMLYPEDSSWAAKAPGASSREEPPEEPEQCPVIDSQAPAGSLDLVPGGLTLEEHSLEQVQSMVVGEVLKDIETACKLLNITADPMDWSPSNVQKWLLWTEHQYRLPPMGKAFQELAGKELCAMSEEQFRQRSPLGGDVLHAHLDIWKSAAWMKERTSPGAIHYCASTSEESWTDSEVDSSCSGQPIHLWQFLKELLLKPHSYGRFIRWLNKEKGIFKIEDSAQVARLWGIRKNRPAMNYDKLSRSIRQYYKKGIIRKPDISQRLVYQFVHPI
The following applies: protein: recombinant; tags: N-terminal GST; dsDNA, one strand shown. In outline:
as §1

Assay [15] has as its target T10, ETV7 (Homo sapiens, UniProt Q9Y603 1-341).
T10 sequence: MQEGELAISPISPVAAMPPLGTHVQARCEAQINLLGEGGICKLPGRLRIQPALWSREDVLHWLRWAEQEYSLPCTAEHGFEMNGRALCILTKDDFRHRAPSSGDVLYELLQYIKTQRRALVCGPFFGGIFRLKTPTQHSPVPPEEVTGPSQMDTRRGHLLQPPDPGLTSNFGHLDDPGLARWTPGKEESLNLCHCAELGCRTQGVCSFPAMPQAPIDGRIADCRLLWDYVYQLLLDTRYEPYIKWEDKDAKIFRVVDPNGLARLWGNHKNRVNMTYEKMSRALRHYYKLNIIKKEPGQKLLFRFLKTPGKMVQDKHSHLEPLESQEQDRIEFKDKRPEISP
The note with it: protein: recombinant; tags: N-terminal GST; dsDNA, one strand shown. In outline:
as §1

Assay [16] addresses T11, ELF5 (Homo sapiens, UniProt Q9UKW6-2 1-255).
T11 sequence: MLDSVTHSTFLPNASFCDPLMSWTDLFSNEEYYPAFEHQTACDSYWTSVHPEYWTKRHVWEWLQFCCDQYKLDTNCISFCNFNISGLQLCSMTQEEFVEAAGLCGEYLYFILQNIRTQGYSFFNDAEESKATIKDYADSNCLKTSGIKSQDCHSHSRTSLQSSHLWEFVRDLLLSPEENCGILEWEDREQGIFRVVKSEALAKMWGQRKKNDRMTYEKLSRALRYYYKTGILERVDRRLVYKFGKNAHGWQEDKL
The note with it: protein: recombinant; tags: N-terminal GST; dsDNA, one strand shown. In outline: as §1

For assay [17], the target named is T12, ETV3 (Homo sapiens, UniProt P41162-2 1-143).
T12 sequence: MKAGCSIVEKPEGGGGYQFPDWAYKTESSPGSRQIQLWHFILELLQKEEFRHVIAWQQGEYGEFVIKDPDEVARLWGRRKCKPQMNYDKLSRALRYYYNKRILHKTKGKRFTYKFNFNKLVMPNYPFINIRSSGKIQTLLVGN
The note with it: protein: recombinant; tags: N-terminal GST; dsDNA, one strand shown. Put shortly: as §1

Assay [18] concerns the target ETV6 (Homo sapiens, UniProt P41212 1-452). The following applies: protein: recombinant; tags: N-terminal GST; dsDNA, one strand shown. Put shortly:
as §1

HSF1, sequence (Q00613 whole entry): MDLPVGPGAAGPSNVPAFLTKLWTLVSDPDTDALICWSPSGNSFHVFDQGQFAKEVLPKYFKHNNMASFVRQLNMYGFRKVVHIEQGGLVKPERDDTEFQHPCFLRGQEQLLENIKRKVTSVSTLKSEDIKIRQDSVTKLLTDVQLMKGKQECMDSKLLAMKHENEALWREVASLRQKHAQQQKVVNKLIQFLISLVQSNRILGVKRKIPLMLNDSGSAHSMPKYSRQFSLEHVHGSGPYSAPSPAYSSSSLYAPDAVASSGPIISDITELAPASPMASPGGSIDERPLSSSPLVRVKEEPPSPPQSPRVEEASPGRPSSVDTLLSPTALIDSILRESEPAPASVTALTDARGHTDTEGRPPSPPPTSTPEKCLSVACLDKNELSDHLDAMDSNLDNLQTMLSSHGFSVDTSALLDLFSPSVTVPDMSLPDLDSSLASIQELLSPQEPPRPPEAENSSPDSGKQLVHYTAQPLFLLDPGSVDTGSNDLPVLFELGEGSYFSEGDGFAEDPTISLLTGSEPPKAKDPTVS
CRX, sequence (O43186 whole entry): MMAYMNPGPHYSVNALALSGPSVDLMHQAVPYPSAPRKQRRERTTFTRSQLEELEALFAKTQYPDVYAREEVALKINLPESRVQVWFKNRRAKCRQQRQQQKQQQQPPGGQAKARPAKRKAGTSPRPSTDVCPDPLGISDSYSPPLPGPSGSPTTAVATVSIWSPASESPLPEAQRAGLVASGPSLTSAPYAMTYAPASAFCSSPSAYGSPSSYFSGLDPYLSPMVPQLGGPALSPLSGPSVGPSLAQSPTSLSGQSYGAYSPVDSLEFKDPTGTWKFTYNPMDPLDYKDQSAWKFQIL
ETV1, sequence (P50549 whole entry): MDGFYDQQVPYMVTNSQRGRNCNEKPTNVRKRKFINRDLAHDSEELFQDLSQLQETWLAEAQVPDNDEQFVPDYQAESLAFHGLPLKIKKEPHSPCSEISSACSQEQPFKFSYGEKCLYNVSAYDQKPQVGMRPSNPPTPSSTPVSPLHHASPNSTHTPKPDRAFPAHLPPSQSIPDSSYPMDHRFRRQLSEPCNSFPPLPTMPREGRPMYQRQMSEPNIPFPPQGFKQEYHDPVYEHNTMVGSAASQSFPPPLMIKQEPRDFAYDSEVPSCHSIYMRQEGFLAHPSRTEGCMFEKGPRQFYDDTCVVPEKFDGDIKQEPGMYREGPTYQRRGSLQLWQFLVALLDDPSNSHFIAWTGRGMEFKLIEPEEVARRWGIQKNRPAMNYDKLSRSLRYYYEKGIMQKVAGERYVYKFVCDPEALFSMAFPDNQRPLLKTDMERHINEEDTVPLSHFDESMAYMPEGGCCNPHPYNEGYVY
ELF4, sequence (Q99607 whole entry): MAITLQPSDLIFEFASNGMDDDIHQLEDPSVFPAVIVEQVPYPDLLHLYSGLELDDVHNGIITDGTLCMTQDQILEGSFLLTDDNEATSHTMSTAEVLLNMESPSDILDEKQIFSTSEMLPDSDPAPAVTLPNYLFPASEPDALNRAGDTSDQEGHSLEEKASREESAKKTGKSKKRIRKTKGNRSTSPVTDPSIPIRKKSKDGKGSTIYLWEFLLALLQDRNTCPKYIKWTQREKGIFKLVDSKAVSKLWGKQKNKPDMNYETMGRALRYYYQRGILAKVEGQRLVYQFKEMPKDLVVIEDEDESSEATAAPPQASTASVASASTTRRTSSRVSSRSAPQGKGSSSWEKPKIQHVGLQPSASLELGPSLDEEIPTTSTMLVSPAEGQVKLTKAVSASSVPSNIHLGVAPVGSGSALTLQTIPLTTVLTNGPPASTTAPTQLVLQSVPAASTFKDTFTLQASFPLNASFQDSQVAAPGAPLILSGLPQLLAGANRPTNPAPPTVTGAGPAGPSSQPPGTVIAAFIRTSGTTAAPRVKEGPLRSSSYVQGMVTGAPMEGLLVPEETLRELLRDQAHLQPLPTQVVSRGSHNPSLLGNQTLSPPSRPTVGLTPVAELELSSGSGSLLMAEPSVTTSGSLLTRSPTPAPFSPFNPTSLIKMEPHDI
ETV6, sequence (P41212 whole entry): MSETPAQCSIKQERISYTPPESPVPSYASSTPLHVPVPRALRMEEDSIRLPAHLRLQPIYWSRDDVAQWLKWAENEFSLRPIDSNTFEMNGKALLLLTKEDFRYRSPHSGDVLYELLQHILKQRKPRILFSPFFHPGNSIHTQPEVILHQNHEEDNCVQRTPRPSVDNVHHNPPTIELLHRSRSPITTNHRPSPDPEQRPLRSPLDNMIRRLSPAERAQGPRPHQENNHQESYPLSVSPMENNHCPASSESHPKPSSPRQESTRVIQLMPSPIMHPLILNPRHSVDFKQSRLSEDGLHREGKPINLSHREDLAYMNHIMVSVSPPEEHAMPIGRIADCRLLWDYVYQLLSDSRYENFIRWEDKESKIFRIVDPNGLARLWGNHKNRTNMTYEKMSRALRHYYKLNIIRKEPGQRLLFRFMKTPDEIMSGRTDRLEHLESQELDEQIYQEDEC
ETV5, sequence (P41161 whole entry): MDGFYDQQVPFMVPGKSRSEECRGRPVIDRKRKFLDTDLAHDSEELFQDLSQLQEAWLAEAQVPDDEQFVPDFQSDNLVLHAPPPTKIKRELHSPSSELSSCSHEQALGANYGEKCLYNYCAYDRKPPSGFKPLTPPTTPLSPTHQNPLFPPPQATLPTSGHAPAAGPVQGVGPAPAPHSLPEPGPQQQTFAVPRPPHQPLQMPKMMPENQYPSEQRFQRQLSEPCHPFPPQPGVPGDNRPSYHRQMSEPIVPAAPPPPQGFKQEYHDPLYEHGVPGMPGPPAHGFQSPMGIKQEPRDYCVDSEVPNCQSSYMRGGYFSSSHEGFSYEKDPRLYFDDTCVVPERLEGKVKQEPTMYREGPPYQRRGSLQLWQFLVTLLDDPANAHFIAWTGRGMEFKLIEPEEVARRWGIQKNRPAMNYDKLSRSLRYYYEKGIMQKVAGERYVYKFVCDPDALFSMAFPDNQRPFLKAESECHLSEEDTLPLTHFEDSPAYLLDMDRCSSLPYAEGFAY

For GCTCCT, the binding signal is 1.46 fold enrichment (6-mer frequency, TF over GST control) in assay [1]; 1.4 fold enrichment (6-mer frequency, TF over GST control) in assay [2]; 1.29 fold enrichment (6-mer frequency, TF over GST control) in assay [3]; 1.44 fold enrichment (6-mer frequency, TF over GST control) in assay [4]; 1.51 fold enrichment (6-mer frequency, TF over GST control) in [5]; 1.33 fold enrichment (6-mer frequency, TF over GST control) in [6]. Besides, the binding signal in assay [7] is 1.57 fold enrichment (6-mer frequency, TF over GST control); in [8], 1.57 fold enrichment (6-mer frequency, TF over GST control); in [9], 1.34 fold enrichment (6-mer frequency, TF over GST control); in [10], 1.46 fold enrichment (6-mer frequency, TF over GST control); in assay [11] it was 1.54 fold enrichment (6-mer frequency, TF over GST control); in assay [12], 1.61 fold enrichment (6-mer frequency, TF over GST control). In addition, the binding signal is 1.45 fold enrichment (6-mer frequency, TF over GST control) in assay [13]; 1.54 fold enrichment (6-mer frequency, TF over GST control) in [14]; 1.43 fold enrichment (6-mer frequency, TF over GST control) in [15]; 1.44 fold enrichment (6-mer frequency, TF over GST control) in assay [16]; 1.37 fold enrichment (6-mer frequency, TF over GST control) in [17]; 1.5 fold enrichment (6-mer frequency, TF over GST control) in [18].

These data come from publication PMC7862700, “An all-to-all approach to the identification of sequence-specific readers for epigenetic DNA modifications on cytosine”.
